Compound activity from PubChem BioAssay.
Pf Dd2 inh = Plasmodium falciparum Dd2 growth inhibition. actives 4.3% (n = 120,000). Potency, µM (titrated, usually from 28.9 µM), inactives show top-dose activity, negative = inhibition, hits mostly inhibitors. AID 1347417. P. falciparum Dd2 growth, SYBR Green, 72 h; active = well fitted inhibition curve with a large enough effect;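 also: plate controls were DMSO vehicle for no effect and reference drug for full effect; nearly all actives have a fitted effect of over 65% in size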
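Infected erythrocytes (Dd2, 0.3% parasitemia, 2.5% hematocrit final) are added to compound in RPMI-1640/Albumax II medium, grown 72 h at 37C in low oxygen, then lysed with saponin/Triton-X containing SYBR Green and read by fluorescence.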
The depositor's hits bear a star; i = inactive; [ ] = another dose, or the depositor's remark. The sample as a whole holds a higher share of hits than the screen did. Potency is read from the fitted curve at half-maximal effect.

SMILES	Pf Dd2 inh
O=C(c1ccccc1F)N1C[C@@H](COCC2CC2)[C@H](c2ccccn2)C1	12%
CC(C)CCC1=NC2(CCN(C(=O)C3CC34CCCC4)CC2)C(=O)N1 (centres undefined)	-22%
O=[S+]([O-])(c1cccc(C(F)(F)F)c1)N1CCn2c(nnc2-c2ccncc2)C1	1%
COCC(=O)N(C1CCOCC1)C1CCN(C(=O)Cc2cccc(OC)c2)CC1	14%
CCC(CC)NC(=O)C1Cn2cccc2C(=O)N1Cc1ccccc1 (centres undefined)	5%
COc1cc(C(=O)Nc2ccc3nc(SCc4ccccc4)sc3c2)cc(OC)c1OC	i
COCc1cc(C)nc2sc3c(c12)NC(c1ccccc1C(=O)O)N(c1ccc(OC)cc1)C3=O (centres undefined)	i
COCCC(=O)N1[C@H]2CC[C@@H]1c1cnc(-c3ccccc3)nc1C2	-15%
C#C[C@H]1CN2CC[C@H]1C[C@@H]2CNS(=O)(=O)c1ccc(OC)cc1	3.2µM*
COCCNC(=O)[C@@H]1Cc2cn(Cc3ccccn3)c3cccc(c23)[C@H](CC(C)C)N1	i
CCOCc1nc(C2CCCN2S(=O)(=O)c2c(C)noc2C)no1 (centres undefined)	-19%
COc1cccc(C(=O)N(C)Cc2ccc(-c3ccccc3)cc2)c1	-17%[44.1 µM]
O=C(NCc1ccc(F)cc1)N1CCC(N2CC3CC(C2)[C@H]2CCCC(=O)N2C3)CC1 (some centres undefined)	-8%
COc1ccc(-c2cc(-c3cn[nH]c3)c3cncn3c2)cn1	-17%[44.1 µM]
O=C(C1CCc2ncc(-c3ccsc3)n2C1)N1CCN(c2ccccn2)CC1 (centres undefined)	i
Fc1ccc(-c2ccc3ncc(Nc4ccnc(N5CCOCC5)c4)n3n2)cc1	0.56µM*
CCOC(=O)C1=C(C)N=C2SC=C(CC(=O)Nc3ccc(C)c(C)c3)N2C1c1cccc(OC)c1 (centres undefined)	8.9µM*
CCOCCCNC(=O)N1CCn2nnc(CCC(=O)N3CCOCC3)c2C1	-10%
CSc1cccc(NC(=O)NC[C@H]2C[C@@H]3CCN2C[C@@H]3CN(C)c2ccccc2)c1	8.9µM*
O=C(NCCc1cccc(F)c1)C1CC(=O)N(c2n[nH]c3cccc(F)c23)C1 (centres undefined)	-8%
Cn1nc(C(=O)NC2CCCc3c2[nH]c2ccccc32)c2ccccc2c1=O (centres undefined)	7.1µM*
COc1ccccc1CN1CCOc2cc([S+](=O)([O-])N(C)C)ccc2C1	i
O=C(Cc1cccnc1)N1[C@H]2CC[C@@H]1c1cnc(-c3ccc(F)cc3)nc1C2	-15%
Cc1cc(Nc2ccc(F)cc2F)nc(-n2nc(C)cc2C)n1	-23%
CC(=O)c1cc(CN2CCC(CO)(Cc3ccccc3Cl)CC2)cs1	-11%
SMILES	Pf Dd2 inh
CCn1nccc1C(=O)N1CC(Oc2ccccc2-c2nc(CCOC)no2)C1	4.5µM*
Cc1noc(-c2ccn3c(CNC(=O)c4ccc5ccccc5n4)nnc3c2)n1	i
CC(C)(C)c1ccc(NC(=O)OC[C@H]2C[C@@H]3CCN2C[C@@H]3c2cc(C3CCCC3)nc(-c3ccncc3)n2)cc1	1µM*
O=C1COCCN1C1CCN(Cc2cccnc2)CC1	14%[44.1 µM]
Cc1ccc(Cl)cc1NC(=O)c1oc2ccc(S(=O)(=O)N3CCCCCC3)cc2c1C	5%
Cc1ccc(NC(=O)CN2CCCc3nc(C4CC4)ncc3C2=O)cc1	-1%
CCCS(=O)(=O)N1C[C@@H](Oc2ccccc2)C[C@H]1C(=O)NCCOC	5%
COc1ccc(C2(C(=O)N3CCC(Oc4ccc(-c5noc(C)n5)cc4)C3)CC2)cc1 (centres undefined)	i[5.79 µM]
COc1cc(C(=O)Nc2nc3c(s2)C[C@]2(C)CC[C@@H]4[C@H](OC(=O)[C@H]4C)[C@H]2[C@@H]3C)cc(OC)c1OC	-25%
O=C1CC(c2ccccc2)N(Cc2ccncc2)CCCN(C(=O)C2CCCCC2)CCN1 (centres undefined)	-26%
COc1ccc(-c2cc(-c3cccc(NC(C)=O)c3)cn3cncc23)cn1	2µM*
Cc1ccc(-c2nc(CN3C(=O)CN=C(c4ccccc4Cl)c4cc(Cl)ccc43)c(C)o2)cc1	11µM*
O=C(CCCc1ccccc1)NCC(=O)N1CCN(c2ccccn2)CC1	i
COc1ccc(-c2cc(-c3cccnc3)c3cncn3c2)cc1OC	10µM*
COc1cccc(Nc2cnc3ccc(N4CCOCC4)nn23)c1	i
Fc1ccc(Cc2nc3nccc(-c4ccsc4)n3n2)cc1	i
COCCCNC(=O)C(NC(=O)c1ccccc1C)C1CCN(C(=O)c2cccs2)CC1 (centres undefined)	-22%
COc1ccc(Br)c(C(=O)N[C@@H]2C=C(C(=O)N[C@H](CC(C)C)C(N)=O)C[C@@H](O)[C@@H]2O)c1	-16%
COc1ccc(-c2cc(N3CCCN(C(=O)CC4CCCCC4)CC3)n[nH]2)cc1	-7%
CCCNC(=O)c1ccc2c(c1)N(Cc1cccc(C)c1)C(=O)c1ccccc1S2	-6%
CCO[C@H]1CN(C(=O)Cc2c(C)[nH]c3c(F)cccc23)C[C@@H]1O	-5%
O=C1COc2ccc(OCc3ccccc3)nc2CN1Cc1ccccc1F	-24%[44.1 µM]
CCCC1(C(=O)O)CCCN(C(=O)c2cccc(OC)c2OC)C1 (centres undefined)	-24%
O=C(C1CCCCC1)N1CCC(OC2CCN(Cc3ccccc3)CC2)CC1	i
CC(=O)NCCC(=O)N1Cc2ccccc2CC2(CCCN2Cc2ccncc2)C1 (centres undefined)	0%
SMILES	Pf Dd2 inh
O=C(NCc1cccnc1Oc1ccc(F)cc1F)c1cc(C2CC2)[nH]n1	-18%
O=C(CC1CCCC1)N1CCC(N2CC(OCC3CC3)C23CCOCC3)CC1 (centres undefined)	i
COC(=O)CNC(=O)C1c2ccccc2C(=O)N(C2CCCC2)C12CCCCC2 (centres undefined)	-15%
CCOC(=O)c1c(C)sc(-c2c(-c3cccc(Cl)c3)[nH]c3c2c(=O)n(C)c(=O)n3C)c1O	146%
CN1C(=O)[C@H]2CN(Cc3ccc(Br)cc3)C[C@H]2C1=O	19%
Cc1ccc(-c2c3c(=O)n(C)c(=O)n(C)c3cn2-c2cc(C)ccc2O)cc1	5.6µM*
O=C1CN=C(c2ccccc2)c2cc(Cl)ccc2N1Cc1ccc(Cl)cc1	8.9µM*
CN1C[C@@H](NC(=O)c2ccc(F)cc2)C[C@H]1c1nc(-c2ccncc2)no1	i
Cc1cc(OCCN(C)C)c(C)c2c1CC[C@@H]([C@H](C)C(=O)NCc1ccccc1)C2	-24%[44.1 µM]
COC1CCOC2(CCN(C(=O)Cc3ccccc3F)CC2)C1 (centres undefined)	6%
COc1ccc(-n2cccn2)c(CN2CC[C@H](CO)[C@H](O)C2)c1	i
O=C(Cn1ncc2c3ccccc3n(Cc3ccc(F)cc3)c2c1=O)NC1CCCCCC1	i
COc1ccc(Br)c2c1-c1nc(NC(=O)c3ccccc3SC)sc1C2	-5%
O=C(CCC1CCCC1)NC1CCN(c2cn[nH]c(=O)c2)CC1	1%
COc1cc2c(cc1OCc1ccccc1)N(C(=O)[C@@H]1CCCO1)CC21CCN(C)CC1	i
COCCNC(=O)C1COC2(CCN(C(=O)c3ccc(OC)cc3)CC2)N1C(=O)c1ccccc1C (centres undefined)	-11%
COc1ccccc1NC(=O)CSc1nc(-c2ccc(C(C)(C)C)cc2)c(C#N)c(=O)[nH]1	10µM*
